Measurements published in PubChem BioAssay AID1259422 (The Scripps Research Institute Molecular Screening Center, 2018).
Hit rate of the full screen: of about 640,000 compounds, about 9,300 (1.5%) were called active. No stated cut-off is given here; in the data, active means inhibition above about 32%; inactive means the rest. Many of the other results were omitted from the sample, so actives are more common in it than they were.

Assay: TEAD-YAP interaction inhibition, primary screen, TEAD-YAP interaction inhibitor project, luminescence, HEK-TIYL cells (AID 1259422);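 further: 0% = median of test compound wells and 100% = reference inhibitor wells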
Conditions: TEAD-Gal4/YAP UAS-luciferase luminescence, at 9.12 µM, active compounds read high
With `CCn1c(=O)cc(SCC(=O)Nc2cccc([N+](=O)[O-])c2C)c2ccccc21` the inhibition was -12.2% (inactive).
With `CCCn1c(=N)c(C(=O)OCC)cc2c(=O)n3cc(C)ccc3nc21` the inhibition was 1.52% (inactive).
With `COc1ccc(NS(=O)(=O)c2cc(NC(=O)CCCNC(N)=O)ccc2OC)cc1` the inhibition was 5.83% (inactive).
With `Cn1c(-c2ccc(F)cc2Cl)c(C(=O)O)c2ccccc2c1=O` the inhibition was 5.25% (inactive).
For `O=C(NCCc1ccc(O)cc1)c1csc(Nc2ccc3ncccc3c2)n1`, the inhibition was -1.97% (inactive).
For `Cc1nonc1CN(C)C(=O)c1cc(COc2cccc(C(F)(F)F)c2)on1`, the inhibition was -10.6% (inactive).
For `N#CC1=C(N)Oc2ccc3ncccc3c2C1c1ccccc1F` (stereo not given), the inhibition was 50.8% (active).
With `Cc1cccc(-n2c(SCC(=O)NNC(=O)c3ccco3)nnc2-c2cccnc2)c1C` the inhibition was -0.49% (inactive).
For `O=c1oc2cc(O)ccc2cc1-c1ccc(F)cc1`, the inhibition was 36% (active).
In the case of `CCOC(=O)C1=C(c2ccc(OC)cc2)C(=O)c2ccccc2C1=O`, the inhibition is reported as 96% (active).
For `O=C(CSc1nnc2ncccn12)N1CCCc2ccccc21`, the inhibition was -3.81% (inactive).
For `CCCCCCn1c(NNC=O)nc2c1c(=O)[nH]c(=O)n2C`, the inhibition was 5.98% (inactive).
With `O=C(CSc1n[nH]c(=O)[nH]c1=O)N/N=C/c1cccnc1` the inhibition was 10.8% (inactive).
With `S=C(Nc1nc2ccccc2[nH]1)Nc1nc2ccccc2[nH]1` the inhibition was -3.78% (inactive).
In the case of `O=C(N/N=C/c1cccc2ccccc12)C(=O)N/N=C/c1cccc2ccccc12`, the inhibition is reported as 0.24% (inactive).
With `COc1ccc(C(C)=O)c(OC(=O)Cc2cc(OC)c(OC)c(OC)c2)c1` the inhibition was 12.9% (inactive).
In the case of `CCOc1ccc(O)c(/C=N/NC(=O)CNc2ccc3ccccc3c2)c1`, the inhibition is reported as -7.17% (inactive).
In the case of `Cc1cc(NC(=O)c2cccn(OCc3ccc(F)cc3)c2=O)no1`, the inhibition is reported as -2.96% (inactive).
In the case of `Cc1ccc(Nc2nnc(-c3ccc(C(=O)N(C)C)cc3)c3ccccc23)cc1`, the inhibition is reported as -11.2% (inactive).
For `NS(=O)(=O)c1ccc(CCNC(=S)Nc2ccccc2F)cc1`, the inhibition was 0.39% (inactive).
With `Cc1cccc(NC(=O)CC2SC(=Nc3ccccc3)NC2=O)c1` (stereo not given) the inhibition was 3.61% (inactive).
For `Cc1cc(C)cc(Cn2c(NCc3ccncc3)cc(=O)n(C)c2=O)c1`, the inhibition was 33.7% (active).
For `CC(=O)Nc1sc(C)c(C)c1-c1nc2ccccc2s1`, the inhibition was -2.29% (inactive).
In the case of `CCOc1cc(/C=C2/C(=N)N3N=C(CC)SC3=NC2=O)cc(Cl)c1OCCOc1ccccc1`, the inhibition is reported as -11.5% (inactive).
For `O=C(Cc1c(F)cccc1Cl)Nc1cc(C(=O)Nc2cccc(C(F)(F)F)c2)ccc1N1CC2CC(C1)c1cccc(=O)n1C2` (stereo not given), the inhibition was 2.29% (inactive).
For `CC1=CC2=NC(=O)/C(=C\c3cc(C)n(-c4cccc(C)c4C)c3C)C(=N)N2O1`, the inhibition was 9.28% (inactive).
With `O=C(CCSc1ccccc1)Nc1cccc2ccc(-n3ccnc3)nc12` the inhibition was -3.58% (inactive).
With `COc1ccc(C2CCN(C(=O)C3CCCO3)CC2)cc1` (stereo not given) the inhibition was -7.42% (inactive).
With `CC(C)OCCCNc1c(-c2ccc(C(C)C)cc2)c(=O)c1=O` the inhibition was 42.2% (active).
In the case of `COC(=O)c1sc(NC(=O)c2ccncc2)c(C#N)c1C`, the inhibition is reported as -4% (inactive).
With `CCOc1cc(/C=C2/N=C(c3ccc(Cl)cc3)OC2=O)ccc1OCc1ccc(Cl)cc1` the inhibition was -7.55% (inactive).
In the case of `CCc1ccc(NC(=O)c2ncn[nH]2)cc1`, the inhibition is reported as 47.9% (active).
For `CCOC(=O)c1c(NC(=O)CSc2nnc(CNC(=O)c3ccc([N+](=O)[O-])cc3)n2CCc2ccccc2)sc2c1CCCCC2`, the inhibition was -6.86% (inactive).
In the case of `COc1ccc(NC(=O)c2ccco2)cc1NC(=O)c1ccc(-c2ccccc2[N+](=O)[O-])o1`, the inhibition is reported as 34.4% (active).
For `O=C1CS(=O)(=O)C(c2ccccc2[N+](=O)[O-])N1c1ccc(Oc2ccc(Cl)cc2)cc1` (stereo not given), the inhibition was 11.6% (inactive).
For `CCOC(=O)c1c(NC(=O)CSc2nnc(CNC(=O)c3cccs3)n2-c2ccccc2OC)sc2c1CCCCC2`, the inhibition was 11.5% (inactive).
With `COc1cccc(N2C(=O)C3C4C=CC(C5CC45)C3C2=O)c1` (stereo not given) the inhibition was -3.66% (inactive).
For `COc1ccc(/C=N/NC(=O)CNc2cccc3ccccc23)cc1Cl`, the inhibition was 8.35% (inactive).
In the case of `CCOC(=O)C1=C(C)NC2=C(C(=O)c3ccccc32)C1c1cccc(F)c1` (stereo not given), the inhibition is reported as -6.85% (inactive).
With `O=C(O)C(CCC(=O)N1CCOCC1)N1C(=O)c2ccccc2C1=O` (stereo not given) the inhibition was -9.92% (inactive).
In the case of `Cc1cc(/C=C2\Sc3ccccc3N2C)cc(C)[n+]1CCO`, the inhibition is reported as 73.5% (active).
In the case of `CCOC(=O)c1ccc(NC(=O)N2CCN(c3nc(-c4ccccc4)cs3)CC2)cc1`, the inhibition is reported as -7.79% (inactive).
For `COc1cc(Br)cc(/C=N\NC(=O)c2ccc(C)nc2)c1O`, the inhibition was 35.4% (active).
In the case of `COc1ccccc1N1CCN(Cc2cc(=O)c(OCc3ccc(Cl)cc3)co2)CC1`, the inhibition is reported as 6.69% (inactive).
With `c1ccc(Cn2nnc3c(N4CCCCC4)ncnc32)cc1` the inhibition was -2.04% (inactive).
With `COc1ccc(-c2cnnc(N(C)CCC3CCOCC3)n2)cc1` the inhibition was -22.1% (inactive).
With `O=C(O)c1ccc(-n2cccc2)cc1O` the inhibition was 32.4% (active).
For `Cc1ccc(N2CCN(C(=O)c3c(F)cccc3Cl)CC2)nn1`, the inhibition was -8.28% (inactive).
For `Fc1ccc(Nc2ncnc3ccc(I)cc23)cc1`, the inhibition was 25.1% (inactive).
In the case of `Nc1nc(Nc2ccc(N3CCOCC3)cc2)cc(-c2ccc3[nH]ccc3c2)n1`, the inhibition is reported as -4.34% (inactive).
For `CNC(=S)N/N=C/c1cccc(/C=N/NC(=S)NC)c1`, the inhibition was -8.21% (inactive).
In the case of `CC(=O)NC1=NN(C(C)=O)C(C)(c2ccc(C)cc2)S1` (stereo not given), the inhibition is reported as 10.1% (inactive).
With `CC(=O)c1cccc(N2CC(O)=C(c3nc4ccccc4[nH]3)C2=N)c1` the inhibition was -5.18% (inactive).
For `CC(=O)Nc1ccc(CN2CCOCC2)cc1`, the inhibition was -2.53% (inactive).
In the case of `CSc1nnc(-c2ccncc2)n1CCCN1CCCC1=O`, the inhibition is reported as 58.9% (active).
In the case of `Cc1ccc(-c2nc(CSCC(=O)N3CCC(C(N)=O)CC3)c(C)o2)cc1`, the inhibition is reported as 10.6% (inactive).
In the case of `CCOC(=O)c1ccc(NC(=O)C2CC(=O)N(CCc3ccccc3)C(=Nc3ccccc3)S2)cc1` (stereo not given), the inhibition is reported as 5.21% (inactive).
With `O=C1c2cc(O)ccc2-c2ccc(O)cc21` the inhibition was -8.01% (inactive).
For `CCN(CC)C(=O)C1CCCN(c2nc(Nc3ccc(NC(C)=O)cc3)c3ncn(-c4ccsc4)c3n2)C1` (stereo not given), the inhibition was 24.3% (inactive).
For `COc1ccc(C(=O)C[n+]2ccc(N)c(C)c2C)cc1`, the inhibition was 33% (active).
With `N#CC(C#N)=C1SCC(=O)N1c1ccc(F)cc1` the inhibition was -0.92% (inactive).
With `CC(C)c1ccc(CN[C@H]2C[C@H]3C(=O)N[C@H]([C@H](C)O)C(=O)N3C2)cc1` the inhibition was 1.15% (inactive).
In the case of `O=C(c1c[nH]c(=O)n(-c2ccc(F)c(Cl)c2)c1=O)N1CCCc2ccccc21`, the inhibition is reported as 38.2% (active).
In the case of `Cc1ccc(-c2ncn(-c3ccc(Nc4nccc(-c5cc(C#N)cc(N6CCCC(O)C6)c5)n4)cc3)n2)cn1` (stereo not given), the inhibition is reported as -6.62% (inactive).
For `CCCn1c(NCCO)nc2c1c(=O)n(C)c(=O)n2C`, the inhibition was 15.2% (inactive).
With `COc1ccc(Cl)cc1Nc1c(-c2ccc3c(c2)OCC(=O)N3)c(=O)c1=O` the inhibition was 2.85% (inactive).
For `O=C(Oc1cccc(NC(=O)c2ccccc2Cl)c1)c1ccc(Br)c(S(=O)(=O)N2CCCCC2)c1`, the inhibition was 41.8% (active).
For `COc1ccc(-c2nc3ncnc(NCCN4CCOCC4)c3[nH]2)cc1`, the inhibition was -0.6% (inactive).
In the case of `Cc1ccc(C2=Nc3ccccc3N=C(c3ccc(C(C)(C)C)cc3)C2)c(O)c1`, the inhibition is reported as 38.6% (active).
With `COc1ccc(C2C3=C(CC(C)(C)CC3=O)N(CCc3ccccc3)C3=C2C(=O)CC(C)(C)C3)cc1` the inhibition was 4.3% (inactive).
With `Cc1cc(N2CCCC2)nc(N2CCN(C(=O)c3ccccc3Cl)CC2)n1` the inhibition was 33.1% (active).
For `c1ccc(-n2ncc3c(N4CCCC4)ncnc32)cc1`, the inhibition was 37.8% (active).
With `CCOc1ccc(S(=O)(=O)NCCOc2ccc(F)cc2)c(OCC)c1` the inhibition was 10.6% (inactive).
With `COc1ccc(CCNc2nc3ccc(C)cc3n3cnnc23)cc1OC` the inhibition was -9.92% (inactive).
For `O=c1c(-c2ccccc2)[n+]([O-])c2ccccc2n1OCc1ccccc1Cl`, the inhibition was -9.42% (inactive).
In the case of `CC1=C(C(=O)NCc2cccs2)C2(CCCCC2)OC1=O`, the inhibition is reported as 13.8% (inactive).
With `COCCNC(=O)c1ccc2c(c1)ncn2-c1ccc(C)c(Cl)c1` the inhibition was -17.5% (inactive).
With `CCn1c(N2CCC(C(=O)NCCc3ccc(O)cc3)CC2)nc2ccccc21` the inhibition was 4.47% (inactive).
For `Cc1cc(C)cc(NC2=C(N3CCN(C)CC3)C(=O)c3ccccc3C2=O)c1`, the inhibition was 14.2% (inactive).
In the case of `CC(C)n1cnc2c(NCCCN3CCCC3=O)nc(-c3csc4ccccc34)nc21`, the inhibition is reported as 3.47% (inactive).
In the case of `Cc1ccc(Nc2nc(N/N=C/c3ccccc3O)nc(N3CCOCC3)n2)cc1Cl`, the inhibition is reported as -11% (inactive).
In the case of `CCC(Sc1nc(Nc2ccc(F)c(F)c2)c2ccccc2n1)C(=O)Nc1ccc2c(c1)OCO2` (stereo not given), the inhibition is reported as 6.11% (inactive).
For `CS(=O)(=O)c1ncc(Cl)c(C(=O)Nc2nc3ccc(F)cc3s2)n1`, the inhibition was -10.7% (inactive).
For `Cc1ccc(N=C2NC(=O)C(Cc3ccccc3Cl)S2)cc1` (stereo not given), the inhibition was 33.1% (active).
For `CCOC(=O)C1=C(c2ccccc2)N=c2s/c(=C\c3ccc4c(c3)OCO4)c(=O)n2C1c1ccc(OC)c(OC)c1` (stereo not given), the inhibition was 6.04% (inactive).
For `COc1cc(C=O)ccc1OS(=O)(=O)c1ccc(Cl)cc1`, the inhibition was -7.3% (inactive).
For `Cc1cccc(C(=O)NCc2nnc(SCC(=O)N3N=C(c4cccs4)CC3c3ccc(F)cc3)n2C)c1` (stereo not given), the inhibition was 10.4% (inactive).
For `COc1ccc(CCNc2nc(SCC#N)nc3ccccc23)cc1OC`, the inhibition was -11.4% (inactive).
In the case of `CC(=O)N1CCC(N(C(=O)CSCCNC(=O)c2ccccc2Cl)C2CC2)CC1`, the inhibition is reported as 2.5% (inactive).
For `CCOc1ccccc1-n1c(=S)sc2c(=O)n(-c3ccccc3C)c(SCC#N)nc21`, the inhibition was -7.3% (inactive).
In the case of `CN(C(=O)n1nnc2ccccc21)c1ccccc1`, the inhibition is reported as 44.2% (active).
With `CCCOCCOC(=O)c1[nH]c2c(c1C)C(=O)CC(c1ccc(OC)cc1)C2` (stereo not given) the inhibition was -2.72% (inactive).
With `c1ccc2oc(=Nc3cccc4ccccc34)c(-c3nc4ccccc4[nH]3)cc2c1` the inhibition was 41.4% (active).
With `Nc1c(C(=O)c2ccc(Br)cc2)sc2nc3c(cc12)CCCC3` the inhibition was -11.1% (inactive).
With `CCN1CCN(C(=O)c2ccc(OC)cc2OC)CC1` the inhibition was 2.8% (inactive).
